Only some compounds are listed: those with a hit (about 3.2% of all), similar ones and a draw of the others.
ERAP1 inh: human ERAP1 aminopeptidase inhibitors, primary screen, biochemical, single point, plate reader | Endoplasmic reticulum aminopeptidase 1 (Homo sapiens), Q9NZ08 | recombinant ERAP1, Leu-AMC fluorescence, 60 min | inhibition, % at 10.7 µM | 340,000 compounds, 0.15% hits;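 active = mean replicate inhibition of at least 30%, or all replicates individually reaching that 30% level; inactive = mean below 30% and not every replicate reaching it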
CaV13 FRET inh: Disruptors of the CACNA1D IQ motif to Ca2+-dependent inactivation inhibitor domain association, primary screening, Förster resonance energy transfer in intact living …; HEK cells, CFP/YFP FRET ICDI-IQ, plate reader, 10 min; percent FRET-ratio fall versus neutral wells; inhibition, % at 12.3 µM; 340,000 compounds, 0.098% hits;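 active = mean replicate inhibition of at least 30% and at least 1% of replicates passing that level; inconclusive = only one of the two criteria is met; inactive = neither criterion is met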
rRNA inh HTS: reduced GFP signal of wild-type E. coli, primary screen, bacterial rRNA inhibitor project, GFP/RFP fluorescence, OD600, single point. GFP signal change (wild-type ribosome), % (concentration not given with the values). 350,000 compounds, 1.6% hits. E. coli WT GFP vs humanized-ribosome RFP mutants, 24 h; hits give low values; DMSO median 0, no signal -100;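 active = significant combined selectivity score with lowered wild-type GFP, culture density cut under 30%, mutant RFP and density less affected; inactive = any of these conditions unmet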
DENV2 CPE: inhibitors of DENV2 cytopathic effect, primary screen, cell-based, plate reader, single concentration; CPE inhibition, % at 9.99 µM; DENV2-infected cells, cytopathic effect rescue; AID 651640, 2012; 350,000 compounds, 1.7% hits; in the data active = CPE inhibition above about 20%, passing the limit was not always enough; inconclusive = no clear call, values can overlap the other calls; tested in BHK-21 cells
PGC1a acetyl inh: inhibitors of PGC1a acetylation signal, primary screen, cell-based, U2OS, AlphaScreen, inhibitor mode; inhibition, % at 15.6 µM; 350,000 compounds, 0.17% hits; AlphaScreen anti-acetyl-lysine; with virally co-expressed GCN5 acetyltransferase; AID 651687, 2012;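 active = every replicate shows inhibition of at least 40%; inconclusive = mean inhibition at least 40% but some replicate below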
GSIS activator: GLuc luminescence reporter in INS-1E cells, primary screen for activators of glucose-dependent secretion of insulin. INS-1E GLuc reporter insulin secretion, 2-3 h. activation, % at 16.6 µM. 370,000 compounds, 0.61% hits. AID 743287, 2014;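 active = lowest replicate activation of at least 40%, so every replicate reaches that level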
AID977621: growth inhibition of wild-type GFP E. coli, dose response, H69 mutant RFP, cherry-pick. activity change, negative = inhibition at 50 µM. E. coli wild-type GFP strain growth, fluorescence, 24 h. shares compounds with rRNA inh HTS. 1,900 tested, under 10 active;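 active = Wild-type ribosome reporter drop at least double the humanized mutant ribosome reporter drop, growth loss under a set limit; inconclusive = no clear call, values can overlap the other calls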;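 note: wild-type GFP and H69 mutant RFP strains grown together 50/50 in each well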
AID977628: E. coli growth inhibition, wild-type GFP versus h24 humanized RFP strain, dose response, h24 mutant RFP vs wild-type GFP, cherry-pick | 1,900 tested, under 10 active | shares compounds with rRNA inh HTS | activity change, negative = inhibition at 50 µM | E. coli WT GFP strain growth, fluorescence, 24 h;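 active = compound lowering the normal-ribosome reporter at least twice as much as the humanized-ribosome reporter, growth loss under a set limit; inconclusive = no clear call, values can overlap the other calls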;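 note: wild-type GFP and h24 humanized RFP strains co-cultured 1 to 1 per well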
Each line names hits and unclear results; the compound was inactive in the other large screens (follow-up assays come after a bar, where shown); ! = not active in a repeat.

COc1ccc(CNC(=O)C[C@@H]2C[C@H]3c4cc(NC(=O)C5CCC5)ccc4O[C@H]3[C@H](CO)O2)cc1	none (no result: CaV13 FRET inh)
O=C(COC(=O)C1CC1)Nc1nc(-c2ccc(F)c(F)c2)cs1	rRNA inh HTS -24 | AID977621 inactive
O=C(CSc1nnc(COc2cccc3cccnc23)o1)c1ccc(F)cc1	rRNA inh HTS -24.8 (no result: PGC1a acetyl inh) | AID977621 inactive | AID977628 inactive
CC(=O)c1ccc(N2CCN(C(=O)C3CCN(S(=O)(=O)c4ccc5c(c4)CC(C)N5C(C)=O)CC3)CC2)cc1 (stereo unspecified)	rRNA inh HTS -19 | AID977621 inactive
C=CCN1C(=O)[C@@]2(O[C@@H](CCn3cc(CCO)nn3)[C@H]([Si](C)(C)c3ccc(OC)cc3)[C@H]2C)c2cc(N3CCOC3=O)ccc21	none (no result: CaV13 FRET inh, rRNA inh HTS, PGC1a acetyl inh, GSIS activator)
O=C(Nc1ccccc1F)N[C@@H]1CC[C@H](CCNC(=O)C2CCCC2)O[C@@H]1CO	none (no result: CaV13 FRET inh)
OC(CNCC1CCCO1)Cn1c2ccc(Cl)cc2c2cc(Cl)ccc21 (stereo unspecified)	none (no result: ERAP1 inh, rRNA inh HTS, DENV2 CPE, GSIS activator)
C[C@H]1CC[C@@]2(O[C@@H](CCO)C[C@H](O)[C@H]2O)O1	none (no result: ERAP1 inh)
CCn1nc(C)cc1C(=O)N1CCCC(C(=O)c2ccc3ccccc3c2)C1 (stereo unspecified)	rRNA inh HTS -20 | AID977621 inactive
NS(=O)(=O)c1cc(C(=O)OCC(=O)Nc2ccccc2[N+](=O)[O-])ccc1Cl	rRNA inh HTS -19.7 | AID977628 inactive
Cc1noc(C)c1NC(=O)N[C@@H]1CC[C@H](CCNC(=O)C2CCCCC2)O[C@H]1CO	none (no result: CaV13 FRET inh)
Cc1ccccc1CSc1nnc(-c2ccncc2)o1	rRNA inh HTS -18.9 (no result: PGC1a acetyl inh) | AID977628 inconclusive
CC1(C(=O)NS(=O)(=O)c2cccc(Cl)c2)CCN1C(=O)C1(c2ccc(Cl)cc2)CC1 (stereo unspecified)	none (no result: PGC1a acetyl inh)
C(=C\c1ccc(C2[C@H]3CNC[C@@H]2N3Cc2nccs2)cc1)/c1ccccc1 (stereo partly specified)	rRNA inh HTS -21! (no result: CaV13 FRET inh, PGC1a acetyl inh) | AID977628 inconclusive
C[C@@H]1CN([C@H](C)CO)C(=O)c2cc(NS(=O)(=O)c3ccc(F)cc3)ccc2O[C@@H](C)CCCCO[C@@H]1CN(C)C(=O)c1ccccc1	none (no result: CaV13 FRET inh)
Cc1ccc(-c2ccc3c(c2)O[C@H](CN(C)C(=O)Nc2ccc(F)cc2)[C@@H](C)CN([C@@H](C)CO)S3(=O)=O)cc1	none (no result: CaV13 FRET inh)
Clc1cccc(OCc2nc(-c3ccncc3)n[nH]2)c1	rRNA inh HTS -22 (no result: PGC1a acetyl inh) | AID977621 inactive
COc1ccc2c3c(n(C)c2c1)[C@@H](CO)N(C(C)=O)CC31CCN(Cc2cncnc2)CC1	none (no result: ERAP1 inh, CaV13 FRET inh, DENV2 CPE, PGC1a acetyl inh)
COc1ccc(C#Cc2ccc([C@H]3[C@@H](CO)N4CCCCN(C(=O)Nc5cccc(F)c5)C[C@H]34)cc2)cc1	rRNA inh HTS -48 (no result: ERAP1 inh, CaV13 FRET inh, DENV2 CPE) | AID977621 inactive | AID977628 inactive
CO[C@@H]1CN(C)C(=O)c2cc(NC(=O)C3CCCCC3)ccc2OC[C@@H](C)N(C(=O)c2ccccc2)C[C@@H]1C	none (no result: CaV13 FRET inh)
Cc1ccc(NC(=O)C2CCN(S(=O)(=O)c3ccc4c(c3)NC(=O)CO4)CC2)cc1	rRNA inh HTS -18 | AID977628 inactive
Cc1ccc(C(=O)Nc2ccc3ncccc3c2)cc1	rRNA inh HTS -16 (no result: PGC1a acetyl inh) | AID977628 inactive

Source: PubChem BioAssay
